Hit rate of the full screen: of about 220,000 compounds, about 830 (0.38%) were called active.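 The calls were made as follows: active = compound inhibiting the enzyme by more than half at any dose during confirmatory dose-response retesting; inconclusive = strong single-dose inhibitors picked by rank but not retested; inactive = the rest.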 Not all results are given here. Results with a measured potency or affinity are listed apart.
Biological target: Leucine aminopeptidase (Plasmodium falciparum (isolate 3D7)) (UniProt Q8IL11)
Assay: P. falciparum M17LAP inhibitors, primary screen, biochemical, fluorogenic H-Leu-NHMec substrate, 1536-well (AID 1619);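 also: plate controls were full reaction with DMSO carrier for no effect and no enzyme background for full effect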
Details: recombinant M17LAP, H-Leu-NHMec fluorogenic kinetic assay; at 30 µM; stronger effect = higher value

Leucine aminopeptidase (Plasmodium falciparum (isolate 3D7)), sequence (Q8IL11 whole entry, looked up): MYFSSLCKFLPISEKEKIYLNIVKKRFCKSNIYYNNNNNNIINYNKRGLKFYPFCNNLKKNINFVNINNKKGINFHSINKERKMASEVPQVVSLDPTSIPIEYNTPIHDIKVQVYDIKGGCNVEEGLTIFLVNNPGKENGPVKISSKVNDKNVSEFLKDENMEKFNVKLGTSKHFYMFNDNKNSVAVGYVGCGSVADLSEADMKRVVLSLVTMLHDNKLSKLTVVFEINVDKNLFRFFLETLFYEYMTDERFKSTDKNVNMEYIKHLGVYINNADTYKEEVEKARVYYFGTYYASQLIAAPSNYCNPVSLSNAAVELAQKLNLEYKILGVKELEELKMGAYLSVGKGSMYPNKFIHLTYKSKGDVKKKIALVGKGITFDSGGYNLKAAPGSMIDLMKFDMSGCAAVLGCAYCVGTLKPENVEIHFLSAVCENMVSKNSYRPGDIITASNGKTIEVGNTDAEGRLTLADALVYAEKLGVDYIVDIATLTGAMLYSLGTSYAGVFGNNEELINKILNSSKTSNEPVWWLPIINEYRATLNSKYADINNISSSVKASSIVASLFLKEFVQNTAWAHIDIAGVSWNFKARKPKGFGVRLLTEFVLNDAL

inhibition, inactive:
O=C(CSC1=NCCS1)Nc1ccc(S(=O)(=O)NC2CCCCC2)cc1 8.51%, COc1cc(NS(=O)(=O)c2ccc(NC(C)=O)cc2)nc(OC)n1 -0.66%, O=C(COC(=O)c1n[nH]c2ccccc12)c1cc(F)ccc1F 3.93%, COC(=O)c1cc(NC(C)=O)ccc1N1CCOCC1 8.76%, CC(C)(C)c1ccc(C2C(C#N)=C(N)Oc3n[nH]c(-c4cccnc4)c32)cc1 (centres undefined) 3.44%, Cc1ccc(Cn2ccc(NC(=O)c3cc4nc5c(c(C(F)(F)F)n4n3)CCc3ccccc3-5)n2)cc1 13.9%, COc1ccc(CC(CC(=O)O)C(=O)NCc2ccccc2)cc1 (centres undefined) -4.42%, COc1ccc(NC(=O)C(CC(=O)O)Cc2ccc(C)cc2)cc1 (centres undefined) 53%, COc1ccc(C(CC(=O)Nc2ccc(F)cc2)c2ccccc2)cc1 (centres undefined) -0.86%, COc1ccc(NC(=O)Cc2ccccc2)cc1 34.6%, CCOc1ccc(NC(=O)C(CC(=O)O)Cc2ccccc2)cc1 (centres undefined) 1.68%, COc1ccc(NC(=O)C(CC(=O)O)C(C)c2ccccc2)cc1 (centres undefined) -2.5%, COc1ccc(OC)c(NC(=O)C(CC(=O)O)Cc2ccc(Cl)cc2)c1 (centres undefined) 35.7%, COc1ccc(NC(=O)C(Cc2ccccc2)n2cccc2)cc1 (centres undefined) -2.31%, CCOC(=O)Nc1ccc2nc3n(c(=O)c2c1)CCCCC3 9.64%, COc1ccc2ccccc2c1CN1CCN(Cc2ccccc2)CC1 7.12%, CN1CCN(c2cc(=O)n(Cc3ccc(F)cc3)c(=O)[nH]2)CC1 -0.83%, COc1ccc(-c2nc(=S)[nH][nH]2)cc1OC -3.54%, O=C(O)CC(Cc1ccc(Cl)cc1)C(=O)Nc1ccc([N+](=O)[O-])cc1 (centres undefined) 44.7%, O=C(O)CC(NNC(=O)c1ccccc1)C(=O)Nc1ccc([N+](=O)[O-])cc1 (centres undefined) 4.13%, c1ccc(COc2ccc(CNCc3cccs3)cc2)cc1 0.61%, Cc1cc(NC(=O)CSc2nnc(CNc3ccc(F)cc3)n2C2CCCCC2)no1 -6.09%, COc1cc2nc(C3CCC3)nc(N3CCN(c4ccccc4OC)CC3)c2cc1OC 7.31%, CCOc1c(Br)cc(CNc2ccc3c(c2)OCCO3)cc1OC 2.99%, COc1cc(CO)cc(Br)c1OCC(=O)O -4.17%, COc1cc(CNc2ccc(N3CCOCC3)cc2)cc(Br)c1OC -2.11%, CCOc1c(Br)cc(CNC2CCCCCCC2)cc1OC -3.96%, CCOC(=O)c1nc(Nc2ccc(C(=O)O)cc2)c2ccccc2n1 23.8%, CCOc1ccc(N2C(=O)/C(=C/c3ccccc3)N=C2SC)cc1 2.97%, COC1=C(OC)C(=O)C(CCCCCCCCCCO)=C(C)C1=O -2.37%, CS(=O)(=O)N(CC(=O)NC1CCCCC1)Cc1ccc(Cl)cc1 4.5%, CC(C)NC(=O)CN1C(=O)c2ccccc2S1(=O)=O 7.45%, CN(c1cccc(NC(=O)CN2C(=O)c3ccccc3S2(=O)=O)c1)S(C)(=O)=O 51.6%, O=C(CN1C(=O)c2ccccc2S1(=O)=O)NC1CCCCCC1 5.61%, O=C(CN1C(=O)c2ccccc2S1(=O)=O)NC1CCCC1 33.2%, O=C(CN1c2cccc3cccc(c23)S1(=O)=O)Nc1ccccc1 2.82%, O=C(CN1C(=O)c2ccccc2S1(=O)=O)Nc1cccnc1 27.9%, O=C(CCN1C(=O)c2ccccc2S1(=O)=O)Nc1ccccc1 6.82%, COc1ccc(NC(=O)CN2c3cccc4cccc(c34)S2(=O)=O)c(OC)c1 13.8%, COc1ccc(NS(=O)(=O)c2cccc(C(=O)N/N=C/c3ccc4c(c3)OCCO4)c2)cc1 6.63%, COc1ccccc1-c1noc(-c2cccnc2)n1 -3.7%, CCOC(=O)c1[nH]c(C)c(C(=O)N2CCc3c([nH]c4ccccc34)C2c2ccccn2)c1C (centres undefined) -1.65%, COC(=O)C(C(=O)NCC1CCCO1)C1CCCCCC1 (centres undefined) 13.6%, CCc1nnc(NC(=O)C(CC)c2ccccc2)s1 (centres undefined) -2.8%, CCc1nnc(NC(=O)C(C)C)s1 -5.28%, CC(C)c1nnc(NC(=O)CSc2nc3ccccc3s2)s1 -2.5%, COC(=O)CSC(C)C(=O)Nc1nnc(C(C)C)s1 (centres undefined) -2.42%, CCC(Sc1nc2ccccc2s1)C(=O)Nc1nnc(C)s1 (centres undefined) 22.9%, CCOC(=O)CSC(CC)C(=O)Nc1nnc(C(C)C)s1 (centres undefined) 20.9%, Cc1cc(-c2ccco2)n(CC(=O)NCCN(C)C)n1 -1.86%, CCCCNC(=O)NC12CC3CC(CC(C3)C1)C2 3.38%, S=C(Nc1ccccc1Cl)NC1CC2CCCC(C1)N2C1CC1 (centres undefined) 19.9%, COc1ccc(-c2noc(=O)[nH]2)cc1 -9.72%, COc1ccc(-c2nc3ccccc3[nH]2)cc1 12.5%, O=C(CCn1c(=O)oc2ccccc21)Nc1nccs1 0.79%, Nc1cc(C2CCCC2)nn1-c1ccccc1 16.1%, Cc1nn(CC(=O)NCCCN2CCOCC2)c(C)c1[N+](=O)[O-] 3.72%, COC(=O)NCc1cc2cc(Cl)ccc2[nH]1 8.05%, O=S(=O)(Nc1ccn(-c2ccccc2)n1)c1ccc(Br)cc1 21.4%, O=S(=O)(N/N=C\C=C\c1ccccc1)c1ccc(Br)cc1 31.2%, Cc1ccc(C(=O)Nc2ccccc2C(=O)N2CC3(C)CC2CC(C)(C)C3)cc1 (centres undefined) -0.05%, COc1ccc(C[C@H]2CN3C(=NC[C@@H]3C(C)C)N2C[C@H](C)NC(=O)c2ccc(C)c(Br)c2)cc1 -1.28%, COc1ccc2c(c1OC)C(=O)OC2Nc1nc(-c2cc3cc(Br)ccc3oc2=O)cs1 (centres undefined) -3.55%, COc1ccc2c(c1OC)C(=O)OC2Nc1nc(-c2cc3cc([N+](=O)[O-])ccc3oc2=O)cs1 (centres undefined) 42.4%, CSc1nsc(SC)c1CO -0.7%, Cc1cccc(NC(=O)CSc2nc3c(c(=O)[nH]2)CCC3)c1C 49.7%, Cc1cccc(NC(=O)CSc2nc3nc(C)cc(C)c3c(=O)[nH]2)c1 15.8%, Cc1cccc(NC(=O)CSc2nc(C)c(Cc3ccccc3)c(=O)[nH]2)c1 -0.73%, Cc1cccc(NC(=O)CSc2nc3c(c(=O)[nH]2)CCCC3)c1C 12.7%, CC(=O)Nc1c(O)nc(SCC(=O)Nc2ccc(C(C)=O)cc2)[nH]c1=O 21.4%, CC(=O)Nc1c(O)nc(SCC(=O)Nc2c(C)cccc2C)[nH]c1=O 13.4%, S=c1[nH]ncn1/N=C/c1cccc(Oc2ccccc2)c1 13.2%, Cc1ccc(CNc2ccc(S(=O)(=O)N3CCOCC3)cc2[N+](=O)[O-])cc1 -4.05%, CCCC1C2C(=O)N(c3ccccc3)C(=O)C2ON1c1ccccc1 (centres undefined) -10.4%, CCc1ccc(OC(=O)c2ccn(CC)n2)cc1 2.96%, CCOC(=O)c1c(C)[nH]c(C)c1C(=O)COC(=O)c1ccc(O)cc1 0.26%, O=C(O)c1ccccc1-c1ccccc1C(=O)Nc1ccccc1 -2.4%, Cc1ccc(NC(=O)c2ccccc2-c2ccccc2C(=O)O)cc1C 4.01%, O=C(CSc1nc2ccc(NC(=O)C3CCCCC3)cc2s1)NCC1CCCO1 (centres undefined) 2.95%, O=C(Nc1ccc(N2C(=O)C3CCCCC3C2=O)cc1Cl)c1cccs1 (centres undefined) -2.37%, Cc1ccc(-n2c(C)cc(C(=O)COC(=O)C3=NNC(=O)CC3)c2C)cc1 30.1%, Cc1cc(C(=O)COc2ccccc2C(N)=O)c(C)n1C1CC1 -2.25%, Cc1cc(C(=O)COC(=O)c2ccc[nH]c2=O)c(C)n1-c1ccccc1F 8.77%, COCCn1c(C)cc(C(=O)COC(=O)c2ccc[nH]c2=O)c1C 49.1%, Cc1cc(C(=O)COC(=O)C2=NNC(=O)CC2)c(C)n1-c1ccccc1 7.43%, Cc1ccc(-n2c(C)cc(C(=O)COC(=O)c3c(C)noc3C)c2C)cc1 0.29%, Cc1cc(C(=O)COC(=O)c2ccc[nH]c2=O)c(C)n1C 14.9%, Cc1cc(C(=O)COC(=O)c2ccc(O)cc2)c(C)n1CCc1ccc(F)cc1 13.2%, CCCn1c(SCC(=O)NC(=O)Nc2ccc(C)cc2C)n[nH]c1=O -6.72%, O=C(Cn1ccc([N+](=O)[O-])n1)NCCc1c[nH]c2ccccc12 -5.35%, C=CCn1c(=O)c2ccccc2n2c(SCC(=O)Nc3sc(C(=O)N(CC)CC)c(C)c3C(=O)OCC)nnc12 1.64%, O=C(N/N=C/c1ccc2c(c1)OCO2)c1cc(-c2ccc(F)cc2)nc2ccccc12 8.91%, CCCCn1nnnc1NCc1ccc(N2CCCC2)cc1 2.89%, COc1cccc(-n2cn[nH]c2=S)c1 -0.99%, O=C(NC1CCCC1)C(c1ccc(N2CCOCC2)cc1)N(Cc1ccco1)C(=O)c1ccco1 (centres undefined) 6.04%, CCOC(=O)c1cc(C)n(-c2ccc(OC)c(OC)c2)c1C 0.75%, Cc1ccc(-n2c(C)cc(C(=O)COc3c(CO)cc(F)cc3CO)c2C)cc1C 11.4%, COCC(=O)OCC(=O)c1cc(C)n(-c2ccc(Br)cc2)c1C 1.88%, CCC(=O)OCC(=O)c1cc(C)n(-c2ccc(Br)cc2)c1C 0.2%

From PubChem BioAssay AID1619 (SRMLSC, 2009)
